Data as given in the supplement of paper PMC10981050.
Values joined by “and” are separate entries in the source; they are usually repeats but may differ in a detail not shown here. Equal values may be shown once. Where a name gives a salt, the structure may show the parent alone.

What was measured:
Experiment in all cases: cell viability relative to vehicle control; higher = less cytotoxic
Conditions in all cases: 10 µM
K562 = system: K562
In short: (§1)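 Mutant clones made by CRISPR editing and their isogenic wild-type counterparts, from four leukaemia lines, were exposed to a single 10 µM dose of each library compound for 48 h. The supernatant was then removed and CellTiter-Glo luminescence was read. Viability was reported as percent of the on-plate vehicle control.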

MARIMO = system: MARIMO
In short: as §1

MOLM14 = system: MOLM14
In short: as §1

OCI-AML2 = system: OCI-AML2
In short: as §1

SMILES	cell viability (K562; SRSF2 genotype: SRSF2 P95H/wt)	cell viability (K562; SRSF2 genotype: SRSF2 wt/wt)	cell viability (MARIMO; SRSF2 genotype: SRSF2 P95H/wt)	cell viability (MARIMO; SRSF2 genotype: SRSF2 wt/wt)	cell viability (MOLM14; SRSF2 genotype: SRSF2 P95H/wt)	cell viability (MOLM14; SRSF2 genotype: SRSF2 wt/wt)	cell viability (OCI-AML2; SRSF2 genotype: P95H/wt)	cell viability (OCI-AML2; SRSF2 genotype: wt/wt)
COc1cc(OC)c(/C=C/S(=O)(=O)Cc2ccc(OC)c(NCC(=O)O)c2)c(OC)c1	16.5% and 39%	35.6%	5.99%	9.46%	0.51%	0.74%	1.32%	2.98%
Cc1cc(N2CCN([C@@H]3CN[C@H](C(=O)N4CCSC4)C3)CC2)n(-c2ccccc2)n1 [Teneligliptin hydrobromide]	90.4% and 78%	83.5%	86.8%	95.5%	84.8%	89%	94.2%	91.8%
O=C(O)CC[C@H]1CC[C@@](c2cc(F)ccc2F)(S(=O)(=O)c2ccc(Cl)cc2)CC1	102% and 101%	97.9%	91.6%	92.1%	98.3%	99.2%	102%	97%
CCN=C1N[C@@H]2[C@@H](O)[C@H](O)[C@@H](CO)O[C@@H]2S1 [Thiamet G]	99.9% and 104%	101%	103%	106%	92.8%	99.8%	101%	107%
C[C@]12CCC(=O)C=C1[C@@H]1C[C@@H]1[C@H]1[C@@H]3[C@@H]4C[C@@H]4[C@@]4(CCC(=O)O4)[C@@]3(C)CC[C@@H]12 [Drospirenone]	83.3% and 90.5%	83.3%	82%	91.8%	83.8%	89.2%	101%	92.7%
C[C@@H]1[C@H](O)[C@@H](C)/C=C/C=C/C=C/C=C/C=C/C=C/C=C/[C@H](O[C@@H]2O[C@H](C)[C@@H](O)[C@H](N)[C@@H]2O)C[C@@H]2O[C@](O)(C[C@@H](O)C[C@@H](O)[C@H](O)CC[C@@H](O)C[C@@H](O)CC(=O)O[C@H]1C)C[C@H](O)[C@H]2C(=O)O [Amphotericin B]	97.4% and 101%	104%	110%	103%	93.9%	101%	126%	110%
CCOC(=O)/C=C/c1ccc(O)c(O)c1 [Ethyl caffeate]	88.5% and 88.6%	95%	44.4%	80.5%	78.1%	78.1%	76.8%	77.7%
C=C1CC[C@@H]2[C@](C)(COC(=O)CCC(=O)O)[C@H](OC(=O)CCC(=O)O)CC[C@@]2(C)[C@@H]1/C=C/C1=CCOC1=O [Dehydroandrographolide Succinate Potasium Sa]	105% and 103%	105%	105%	101%	99.1%	105%	109%	104%
Cc1cccc(Nc2cc(Cl)nc(SCC(=O)O)n2)c1C	95.6% and 95.5%	97.2%	98.9%	99.9%	95.9%	98.5%	90.3%	94.4%
O=c1[nH]c2ccccc2n1CCN1CCN(c2cccc(C(F)(F)F)c2)CC1 [Flibanserin]	89.2% and 98.9%	91.8%	96.9%	110%	101%	102%	91%	108%
CCOC(=O)CCC(=O)O[C@H]1[C@H](O[C@@H]2[C@@H](C)[C@H](O[C@H]3C[C@@](C)(OC)[C@@H](O)[C@H](C)O3)[C@@H](C)C(=O)O[C@H](CC)[C@@](C)(O)[C@H](O)[C@@H](C)C(=O)[C@H](C)C[C@@]2(C)O)O[C@H](C)C[C@@H]1N(C)C [Erythromycin Ethylsuccinate]	95.1% and 103%	108%	102%	101%	106%	102%	117%	98.3%
C[C@H]1c2cccc(O)c2C(O)=C2C(=O)[C@]3(O)C(O)=C(C(N)=O)C(=O)[C@@H](N(C)C)[C@@H]3[C@@H](O)[C@@H]21 [Doxycycline]	82.7% and 74.8%	79.9%	91.8%	91.3%	102%	99.5%	88.2%	96.2%
CC(C)(CNC(=O)c1cccc(-c2noc(C(F)(F)F)n2)c1)c1coc(-c2ccccc2)n1	89.2% and 87.4%	94.5%	82.1%	82.6%	91%	96%	52.5%	67.2%
COc1ccc(CCO[C@@H]2O[C@H](CO[C@@H]3OC[C@H](O)[C@H](O)[C@H]3O)[C@@H](OC(=O)/C=C/c3ccc(O)c(OC)c3)[C@H](O[C@@H]3O[C@@H](C)[C@@H](O)[C@@H](O)[C@H]3O)[C@H]2O)cc1O [Angoroside C]	107% and 103%	111%	101%	96.2%	113%	106%	105%	95.5%
CCCCCCCCOc1ccccc1C(=O)Nc1ccc(C(=O)OCC[N+](C)(CC)CC)cc1 [Otilonium Bromide]	78.5% and 92%	92.3%	84.9%	84.5%	76.7%	89%	34.4%	70.2%
C[C@@H]([C@H](C)O)[C@H](N)C(=O)O [(4S)-4-Hydroxy-L-isoleucine]	105% and 96.3%	102%	100%	102%	111%	102%	108%	104%
Oc1ccc(OCc2ccccc2)cc1 [Monobenzone (Benoquin)]	89.5% and 92.4%	83.9%	53.8%	73%	27.1%	11.3%	32.5%	47.3%
COc1ccc(-c2ccc3c(N4CCOC[C@@H]4C)nc(N4CCOC[C@@H]4C)nc3n2)cc1CO	39.7% and 40.4%	35.5%	54.4%	46.2%	30.4%	26.2%	26.5%	27.7%
CNCc1cc(-c2ccccc2F)n(S(=O)(=O)c2cccnc2)c1 [Vonoprazan Fumarate (TAK-438)]	94.5% and 98%	94.2%	85.5%	89.8%	93%	91.3%	97.1%	85.7%
C[C@@H]1CC[C@@]2(NC1)O[C@H]1C[C@H]3[C@@H]4CC=C5C[C@@H](O[C@@H]6O[C@H](CO)[C@@H](O[C@@H]7O[C@@H](C)[C@H](O)[C@@H](O)[C@H]7O)[C@H](O)[C@H]6O)CC[C@]5(C)[C@H]4CC[C@]3(C)[C@H]1[C@@H]2C [Khasianine]	104% and 102%	103%	102%	104%	104%	102%	104%	107%

SMILES	cell viability (K562; SRSF2 genotype: SRSF2 P95H/wt)	cell viability (K562; SRSF2 genotype: SRSF2 wt/wt)	cell viability (MARIMO; SRSF2 genotype: SRSF2 P95H/wt)	cell viability (MARIMO; SRSF2 genotype: SRSF2 wt/wt)	cell viability (MOLM14; SRSF2 genotype: SRSF2 P95H/wt)	cell viability (MOLM14; SRSF2 genotype: SRSF2 wt/wt)	cell viability (OCI-AML2; SRSF2 genotype: P95H/wt)	cell viability (OCI-AML2; SRSF2 genotype: wt/wt)
NS(=O)(=O)c1ccc(NC(=S)N2CCN(CC=Cc3ccccc3)CC2)cc1	85.3% and 88.8%	93.5%	83.5%	76.7%	95.3%	99.2%	64.5%	76.5%
CNCCc1ccccn1 [Betahistine 2HCl]	97.2% and 99.7%	95.5%	88.7%	102%	90.6%	99.8%	89.3%	101%
CCC(=O)NCC[C@@H]1CCc2ccc3c(c21)CCO3 [Ramelteon]	105% and 104%	97.6%	91.7%	101%	107%	98.8%	93.7%	99.4%
CN1CC(O)c2cc(N=NC(N)=O)c(O)cc21 (configuration not stated) [Carbazochrome]	98.5% and 95.6%	89.4%	99.4%	94.8%	95.7%	101%	98.8%	95.4%
COc1cc2c(=O)c3c(O)c([C@@H]4O[C@H](CO[C@@H]5OC[C@](O)(CO)[C@H]5O)[C@@H](O)[C@H](O)[C@H]4O)c(O)cc3oc2cc1O [Polygalaxanthone III]	99.2% and 105%	98%	100%	98.8%	101%	98.4%	105%	97.3%
CC1(C)O[C@@H]2C[C@H]3[C@@H]4CCC5=CC(=O)C=C[C@]5(C)[C@H]4[C@@H](O)C[C@]3(C)[C@]2(C(=O)CO)O1 [Desonide]	97.9% and 104%	102%	102%	110%	106%	100%	104%	121%
Cc1ccc(NCCCc2ccccc2)c(N)c1	74.3% and 88.2%	83.1%	48.2%	72.4%	69%	72.5%	60.8%	63.5%
C=CC(=O)Nc1cccc(C)c1Nc1ncc2cc(-c3c(Cl)c(OC)cc(OC)c3Cl)ccc2n1	29.7% and 25.7%	35.1%	47.6%	55.7%	6.84%	4.93%	6.53%	11.9%
CC1(C)[C@@H](OC(=O)CCC(=O)O)CC[C@]2(C)[C@H]3C(=O)C=C4[C@@H]5C[C@@](C)(C(=O)O)CC[C@]5(C)CC[C@@]4(C)[C@]3(C)CC[C@@H]12 [Carbenoxolone disodiuM]	95.9% and 92.2%	88%	96.2%	99%	91.8%	96.7%	89.3%	103%
CC(C)=CCC/C(C)=C\CO [Nerol]	109% and 104%	104%	110%	114%	106%	107%	103%	109%
CCC(=O)O[C@]1(C(=O)SCF)[C@H](C)C[C@H]2[C@@H]3C[C@H](F)C4=CC(=O)C=C[C@]4(C)[C@@]3(F)[C@@H](O)C[C@@]21C [Fluticasone propionate (Flonase, Veramyst)]	92.7% and 86.5%	88%	87.8%	99%	85.3%	83.2%	86.7%	108%
O=C(N[C@@H](c1ccccc1)[C@@H](O)C(=O)O)c1ccccc1 [N-Benzoyl-(2R,3S)-3-phenylisoserine]	108% and 99.9%	103%	100%	98.4%	103%	102%	101%	104%
CC(C)(C)C(=O)Nc1ccc2c(c1)C(=O)C(=O)c1ccccc1-2 [SF1670 (PTEN inhibitor)]	84.3% and 70.9%	56.8%	2.56%	70.5%	88.4%	39.2%	65.8%	76.2%
CO/N=C(\C(=O)N[C@@H]1C(=O)N2C(C(=O)O)=C(CSC(=O)c3ccco3)CS[C@H]12)c1csc(N)n1 [Ceftiofur]	108%	103%	110%	109%	97%	108%	112%	105%
CCCN(CCc1cccs1)[C@H]1CCc2c(O)cccc2C1 [Rotigotine]	99.3% and 105%	104%	89.7%	105%	93.8%	101%	107%	92.3%
Cn1cc(/C=C2\C(=O)Nc3cccnc32)c2ccccc21	98% and 98.2%	96.4%	91.2%	94.3%	25.7%	22.9%	49.4%	56.2%
CC(C)Oc1ccc(-c2cnc3c(-c4ccnc5ccccc45)cnn3c2)cc1	86.4% and 88.6%	84.7%	86.1%	98%	84.6%	90.4%	82.2%	78.1%
CC1=C(CSC(=S)N2CCCCC2)C(=O)c2ccccc2C1=O [PKM2 inhibitor(compound 3k)]	3.74% and 0.42%	8.02%	0.75%	0.85%	0.19%	0.21%	0.2%	1.51%
CCCCC(F)(F)[C@@]1(O)CC[C@H]2[C@@H](CC(=O)[C@@H]2CCCCCCC(=O)O)O1 [Lubiprostone]	101% and 100%	104%	93.9%	98%	84.5%	98.8%	83.6%	88%
